# FMDV inh = foot and mouth disease virus antiviral activity | FMDV antiviral cell-based qHTS | Potency, µM (titrated, usually from 57.9 µM), without a hit: at the top dose activity change, negative = inhibition, hits mostly inhibitors | 410,000 tested, 1.2% active; calls by dose curve; tested in HEK293T cells; note: read-out not given here; nearly all actives have a fitted effect of over 45% in size
# AmpC no deterg = inhibitors of E. coli AmpC beta-lactamase without detergent; 330,000 tested, 0.52% active; AmpC nitrocefin hydrolysis, absorbance 480 nm, 0.0001% Triton; AID 485341; P00811; Potency, µM (series often up to 57.1 µM), for inactives: at the highest dose activity change, negative = inhibition, actives largely listed as inhibitors;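 note: plate controls were no compound for no effect and no enzyme for full effect; nearly all actives have a fitted effect of over 20% in size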
# Target sequence (P00811 whole entry, looked up): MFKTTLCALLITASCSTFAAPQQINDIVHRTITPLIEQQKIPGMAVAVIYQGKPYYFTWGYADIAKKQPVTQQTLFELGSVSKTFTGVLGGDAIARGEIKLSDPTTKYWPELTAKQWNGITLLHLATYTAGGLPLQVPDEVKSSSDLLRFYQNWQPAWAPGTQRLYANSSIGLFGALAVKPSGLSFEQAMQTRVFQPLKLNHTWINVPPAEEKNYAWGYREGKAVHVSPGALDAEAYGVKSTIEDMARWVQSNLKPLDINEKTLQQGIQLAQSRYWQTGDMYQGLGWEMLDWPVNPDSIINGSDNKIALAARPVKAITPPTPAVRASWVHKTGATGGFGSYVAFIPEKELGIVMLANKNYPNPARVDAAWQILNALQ
#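 AmpC (5.3 nM in the dispensed reagent) in 20 mM phosphate pH 7.0 with 0.01% (detergent screen) or 0.0001% Triton X-100 was preincubated with compounds for 15 min at room temperature. Nitrocefin was then added from an 800 uM solution, and hydrolysis was followed at 480 nm.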
# Sm TGR inh = inhibitors of Schistosoma mansoni thioredoxin glutathione reductase; purified TGR, DTNB reduction, TNB absorbance 405 nm; Potency, µM (highest dose often 114 µM), without a hit: at the top dose activity change, negative = inhibition, actives largely listed as inhibitors; Q962Y6; 360,000 tested, 3% active; note: nearly all actives have a fitted effect of over 60% in size
#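 First, TGR (20 nM dispensed) and NADPH were mixed with compound. Second, a 15 min room-temperature incubation followed. Third, further NADPH and then DTNB were added to start the reaction. Finally, TNB absorbance was monitored kinetically.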
# AMA1 RON2 block = inhibitors of Plasmodium falciparum AMA1-RON2 interaction | AlphaScreen AMA1-biotinylated RON2 peptide binding | Potency, µM (highest dose often 58.2 µM), without a hit: top-dose activity change, negative = inhibition, most hits filed as inhibitors | 360,000 tested, 0.2% active | AID 720542;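 note: 0% = vehicle wells and -100% = peptide control; nearly all actives have a fitted effect of over 45% in size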
#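 AMA1 (3D7) with his tag at 25 nM final met compounds first, then biotinylated RON2 peptide at 25 nM; detection used donor plus acceptor beads, 10 µg/mL apiece, read by AlphaScreen after 30 min at room temperature.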
# AmpC inh detg = blocks E. coli AmpC beta-lactamase in detergent assay | AmpC hydrolysis of nitrocefin, absorbance 480 nm, 0.01% Triton | 370,000 tested, 0.041% active | Potency, µM (top dose mostly 114 µM), without a hit: at the highest dose activity change, negative = inhibition, most hits filed as inhibitors | AID 485294 | P00811;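 note: 0% = no-compound wells and -100% = no-enzyme wells; nearly all actives have a fitted effect of over 25% in size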
#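 20 mM phosphate pH 7.0 + 0.01% (detergent screen) or 0.0001% Triton X-100; 5.3 nM AmpC reagent; cpd preinc 15 min RT; nitrocefin (800 uM stock) to start; A480 q20 s × 4 min; Activity was normalised to no-enzyme and no-compound control wells.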
# Starred values were filed as active, the others as inactive; u = inconclusive; x = not tested or not shown; [ ] = dose if it differs, or a comment. Most compounds without a hit are left out; they make up all but 4.1% or so of the library. Unless noted, calls come from the whole dose curve; as a rule, active = well fitted curve in the direction sought with a large enough effect; inconclusive = small, poorly fitted or top-dose-only effect, or another doubt; inactive = no such curve, though single readings can be large; an effect the other way counts as inactive or inconclusive. Unless noted, % is set by controls: 0 for no effect and ±100 for the full control effect; potency is the fitted concentration of half-maximal effect.
SMILES,FMDV inh,AmpC no deterg,Sm TGR inh,AMA1 RON2 block,AmpC inh detg
Cn1c(=O)n(C)c2cc([N+](=O)[O-])c(N3CCN(C(=O)c4cccc(F)c4)CC3)cc21,u,99%,x,-15%,2%
CC#CCN(Cc1ccco1)C(=O)c1ccc(OC2CCN(Cc3ccccn3)CC2)cc1,-3%,179%,79µM*,1%,-1%
Cc1[nH]c2ccccc2c1C(=O)COC(=O)C1CC(O)CN1S(=O)(=O)c1ccc(Cl)cc1 (stereo not drawn),0%,185%,-6%,14%,-17%
CNC(=O)c1c(NC(=O)/C=C/c2ccccc2)sc2c1CCC2,37%,x,35µM*,x,7%
O=C1CCCC2=C1C(c1cccc(O)c1)c1c(ccc3ncccc13)N2 (stereo not drawn),9%,-39%,32µM*,-1%,-4%
COCCn1c(=O)c(CCc2ccccc2)nc2cnc(Nc3ccccc3)nc21,22%,x,x,x,x
Cc1ccc2c(c1)Oc1ccc([N+](=O)[O-])cc1C(=O)N2,-12%,-18%,1%,-13%,-3%
Cn1nnnc1SCc1ccc(C(=O)Nc2nccs2)cc1,51%,-16%,10%,11%,-12%
COc1cc(NC(=O)CN2C(=O)CN(C)C2=O)c(C)cc1[N+](=O)[O-],3%,-28%,-22%,0%,1%
COCCn1c(C)cc(O)c(C(c2ccccc2)N2CCN(CCO)CC2)c1=O (stereo not drawn),-23%,x,3.5µM*,x,2%
CCOc1ccc(OCC(=O)Nc2nccs2)cc1,8.9µM*,-21%,x,25%,7%
Cc1ccc(Cl)cc1NC(=O)CSc1ccc(C(=O)O)cn1,-15%,x,5%,x,11%
N#C/C(C(=O)Nc1ccc(Cl)cc1)=C(/S)Nc1ccccc1,27%,u,-18%,17%,40µM*
O=C(NCC(c1cccs1)N1CCOCC1)c1ccc(Br)o1 (stereo not drawn),-5%,x,25µM*,3%,-5%
COc1cc(OC)c(OC)cc1CN1CCOc2ccc(CN3CCN(C(C)=O)CC3)cc2C1,-30%,x,x,x,x
Cc1cc([N+](=O)[O-])ccc1N,7%,-17%,3%,16%,1%
COc1ccc([N+](=O)[O-])cc1Nc1c2ccccc2nc2ccccc12,32µM*,0%,2%,-1%,-2%
N#CC1=C(N)C2=CCCC[C@H]2[C@H](c2ccccc2)C1(C#N)C#N,u,-33%,45µM*,10%,-1%
COc1ccccc1C1CN(CC(=O)N[C@H]2CCCCNC2=O)Cc2ccccc2O1 (stereo partly drawn),-6%,x,x,x,x
O=[N+]([O-])c1ccc(Cl)c(CN2CCN(c3ncc(Cc4ccccc4)cn3)CC2)c1,u,x,x,-30%,x
O=C(Nc1ccc(F)cc1F)c1cc(-c2ccco2)nc2ccccc12,-2%,-5%,11µM*,-11%,-2%
CC(C)C(=O)N1CCN(c2nc(-c3ccc(Cl)cc3)cs2)CC1,-13%,19%,32µM*,-8%,-1%
CC(=O)c1ccc(NC(=O)CSc2nc(C3CC3)nc3ccccc23)cc1,-4%,4%,9%,4%,-9%
CCOc1ccccc1NC(=O)CSc1nnc(-c2ccccn2)n1Cc1ccco1,-27%,31%,u,1%,-11%
COc1ccc(S(=O)(=O)Nc2cc(C)c(O)c(S(=O)(=O)c3ccccc3)c2)cc1,55%,-58%,56µM*,-3%,-8%
SMILES,FMDV inh,AmpC no deterg,Sm TGR inh,AMA1 RON2 block,AmpC inh detg
CC(=O)c1ccc(NC(=O)c2ccc(-c3ccc(Cl)cc3)o2)cc1,18%,x,40µM*,x,1%
CC(=O)Oc1ccc(OC(C)=O)c(SCCCCCN2CCOCC2)c1,u,5%,50µM*,-1%,-1%
CCn1cc(C(=O)NCc2ccccc2)c(=O)c2cc(F)c(N3CCN(C(=O)c4ccco4)CC3)cc21,20µM*,153%,3%,3%,-6%
Cc1c(Cl)cccc1NC(=O)C(C)n1c(=O)cc(C)c2c(C)nn(-c3ccccc3)c21 (stereo not drawn),-8%,x,44%,x,13%
CCOC(=O)C1=C(N)OC(C)=C(C#N)C1c1ccco1 (stereo not drawn),-11%,-11%,-23%,27%,-4%
O=[N+]([O-])c1ccc(/C=C/C2=NN(c3ccccc3)C(c3ccco3)C2)o1 (stereo not drawn),-14%,-32%,40µM*,-19%,3%
COC(=O)c1ccccc1NC(=O)CCCn1c(=O)c2cccn2c2cccnc21,0%,x,-2%,x,2%
Nc1cccc2nsnc12,-10%,1%,35µM*,-8%,0%
O=C(O)c1ccc(Cn2cnc3scc(-c4ccccc4)c3c2=O)cc1,2%,-16%,-3%,1%,u
CC(C)(O)C#Cc1ccc(CN2CCc3nnc(CNC(=O)c4cccc(F)c4)n3CC2)cc1,-6%,x,x,x,x

# From PubChem BioAssay
